This is part of a sample that, as a whole, favours compounds with a hit. Of some 83,000 tested, about 20% had one in any assay.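 Percent growth is the endpoint: 0 to 100 indicates growth inhibition (40 means 60% inhibition), 0 means no net growth, and negative values indicate cell death.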 A number with no mark means an inactive call. Activity calls are given as the source filed them. Rule for the calls: active = growth percent below 10; inactive = the rest.
How the values were obtained:
Assay in all cases: NCI-60 one-dose screen, 48 h (100 = growth as untreated, 0 = no growth, -100 = all killed)
Conditions in all cases: 10 µM unless noted
SK-MEL-2 melanoma = test system: SK-MEL-2 melanoma
EKVX NSCLC = test system: EKVX NSCLC
SN12C renal = test system: SN12C renal
UO-31 renal = test system: UO-31 renal
TK-10 renal = test system: TK-10 renal
ACHN renal = test system: ACHN renal
CAKI-1 renal = test system: CAKI-1 renal
A498 renal = test system: A498 renal
CCRF-CEM leukemia = test system: CCRF-CEM leukemia
MOLT-4 leukemia = test system: MOLT-4 leukemia

SMILES | growth (SK-MEL-2 melanoma) | growth (EKVX NSCLC) | growth (SN12C renal) | growth (UO-31 renal) | growth (TK-10 renal) | growth (ACHN renal) | growth (CAKI-1 renal) | growth (A498 renal) | growth (CCRF-CEM leukemia) | growth (MOLT-4 leukemia)
Clc1ccc(CNc2c3ccccc3nc3ccccc23)cc1 | 72.4% | 62.6% | 39.1% | 27% | 49.7% | 22.8% | 41.4% | 20.8% | 30.2% | 4.63% (active)
N#C/C(=C\c1ccc(Br)cc1)n1nnc2ccc(F)cc21 | 13.8% | 49.9% | -51.2% (active) | -36.4% (active) | -3.76% (active) | -37.9% (active) | -4.59% (active) | -15.6% (active) | -10.2% (active) | -20% (active)
Cn1c(-c2ccc(Br)cc2)c(O)c(=O)c2c(F)cccc21 | 87.1% | 56% | 68.8% | 26.3% | 42.4% | 37% | 47.9% | 62.3% | 94.1% | 99%
CCOC(=O)c1[nH]c(=O)c2c(C)nc(-c3ccccc3)cc2c1O | 84.8% | 98.8% | 88.8% | 90% | 178% | 110% | 109% | 72.6% | 91.8% | 98.1%
Cc1ccc(-c2nc(/C=C3/C(=O)Nc4ccccc43)c3ccccn23)cc1 | 39.3% | 80.1% | 82.6% | 54.3% | 88.9% | 16.6% | 48.8% | 104% | 84.3% | 72.2%
COc1ccc(/C=C2\C(=O)N=C3N2NC(c2cc(Br)ccc2O)C=C(C)N3c2ccccc2)cc1 (stereo not given) | 104% | 105% | 97.6% | 81.6% | 118% | 99% | 96.5% | 94.1% | 99.8% | 97.4%
COc1cc(CNC(=O)CCCC/C=C/C(C)C)ccc1OCc1nnc(Nc2ccc([N+](=O)[O-])cc2)o1 | 78.9% | 74.7% | 49% | 58.7% | 84.1% | 41.2% | 33.6% | 56.8% | 78.9% | 84.2%
COc1cc(N2C(=O)[C@H](O)C2c2ccc(SC)cc2)cc(OC)c1OC (stereo not given in full) | 16.6% | 36.7% | 28.7% | 43.5% | 40.7% | 31.8% | 23.6% | -1.79% (active) | 3.99% (active) | 4.67% (active)
O=C(O)c1ccc(-n2cc(/C=N/Nc3ccc(F)cc3)c(-c3cc4ccccc4oc3=O)n2)cc1 | 83.3% | 52.9% | 101% | 39.8% | 113% | 41% | 68.6% | 109% | 40.2% | 48.1%
O=C(c1ccccc1)C1C(=O)N2C(=S)N(c3ccccc3)C(=O)C2C1c1ccc(Cl)cc1 (stereo not given) | 99.5% | 100% | 91.7% | 66.8% | 126% | 91.8% | 82.9% | 81.9% | 98% | 102%
O=C(/C=C/c1cn(-c2ccccc2)nc1-c1ccc([N+](=O)[O-])cc1)c1ccc(Cl)cc1 | 96.2% | 60.7% | 50.5% | 41.2% | 14.1% | 52.3% | 31.9% | 78.5% | 38% | 38%
CCNc1cc(-c2cccc(OC(F)(F)F)c2)nc2ccc(N3CCCC3)cc12 | 6.05% (active) | 17.1% | 9.26% (active) | 5.13% (active) | 35.5% | -12.7% (active) | 30.6% | 58.9% | 13.4% | 2.48% (active)
COc1ccc(CC(C#N)c2cc3ccccc3[nH]2)cc1 (stereo not given) | 113% | 95.9% | 92.7% | 61.5% | 118% | 93.9% | 72.6% | 84.2% | -27.2% (active) | 98.1%
CCOC(=O)c1nc(Nc2ccc(NC(=O)Nc3ccc(F)cc3)cc2)c2ccccc2n1 | 103% | 97.4% | 99.4% | 81% | 120% | 102% | 91.1% | 62% | 109% | 98.5%
N=C(N)c1ccc(-c2ccc(-c3ccc(F)cc3)o2)o1 | 35.6% | 47.5% | 37.4% | 15.5% | 49.9% | 27.2% | 31.3% | 37.1% | 2.36% (active) | 8.09% (active)
Cn1cc(-c2nonc2-c2c[nH]c3ccc(Br)cc23)c2cc(Br)ccc21 | 73.9% | 33.5% | 66.9% | 24.4% | 39.6% | 14.3% | 24% | 28% | 34.4% | 25.1%
Oc1c(Cl)cc(Cl)c2ccc(Cn3cc(-c4ccc(C(F)(F)F)cc4)nn3)nc12 | 95.4% | 81% | 76.9% | 68.5% | 97.3% | 36.7% | 21% | 83.7% | 6.1% (active) | -8.16% (active)
CC(=O)N(N=Nc1ccccc1)c1cccc2ccccc12 | 20.1% | 101% | 85.7% | 61.2% | 96.8% | 8.59% (active) | 31.8% | 115% | 79.8% | 76.8%
CCN(CC)C(=S)SC(SC(=S)N(CC)CC)C(=O)c1nnn(-c2ccc([N+](=O)[O-])cc2)c1C | 91.6% | 97.2% | 96.4% | 80.5% | 107% | 98.7% | 89.5% | 67.3% | 68.3% | 92.5%
CCCCN[C@H]1CC[C@@]2(C)[C@@H](CC[C@@]3(C)[C@H]2[C@H](O)C[C@H]2/C(=C(\CCC=C(C)C)C(=O)OC)[C@@H](OC(C)=O)C[C@@]23C)[C@@H]1C | 106% | 96.9% | 94.6% | 81.5% | 97.4% | 91.7% | 90.6% | 97.7% | 41.3% | 10.6%
C=CCn1c(SCC(=O)Nc2ccc(C(=O)/C=C/c3ccc(Cl)cc3)cc2)nnc1-c1cc(-c2ccc(S(N)(=O)=O)cc2)nc2ccccc12 | 103% | 94.6% | 90.2% | 82.8% | 99.9% | 98.1% | 66.3% | 89% | 54.2% | 66.1%
O=S(=O)(Nc1ccccc1)c1ccc(C2CC3(Cl)C(Cl)=C(Cl)C2(Cl)C3(Cl)Cl)cc1 (stereo not given) | 74.1% | 36.3% | -18.5% (active) | 26.7% | 66.2% | 40% | -19.8% (active) | 62.4% | 47.6% | 30%
COc1ccc(-c2nnc3n(C)c(=O)c4ccccc4n23)cc1N | 22% | 55.7% | 34.6% | 44.3% | 45.3% | 50.8% | 29.2% | -8.12% (active) | 18.5% | 33.4%
O=Nc1c(-c2c(O)[nH]c3ncccc23)[nH]c2ccccc12 | 14.7% | 35.5% | 72.8% | 10.6% | 40.3% | 22.6% | 12.4% | -11.7% (active) | 64.8% | 40.8%
CC1=C(CCC(C)N(C)Cc2ccc(OCCCN3CCCC3)cc2)C(C)(C)CCC1 (stereo not given) | -55.2% (active) | 47.4% | 56.9% | 20.3% | 49.9% | 36.8% | 49.9% | 57.2% | 11.1% | -24.2% (active)
CN1CCN(C(=O)OCc2ccc3c(Cl)cc(Cl)c(O)c3n2)CC1 | 76% | 79.7% | 56.9% | 34% | 105% | 45% | 55.1% | 106% | 40.5% | 8.31% (active)
COC(=O)c1c2c(c(C)[n+]([O-])c1C)C(=O)C(NCc1ccc(Cl)cc1)=CC2=O | 83.4% | 70.9% | 38% | 79% | 111% | 67.5% | 76.3% | 88.2% | 58% | 72.8%

From PubChem BioAssay (NCI)
